SMILES strings stand for the structures. Several values for one entry are separate records, joined by “and”; a condition that tells them apart may be missing. Identical values can stand only once. Results filed as inconclusive are left out. Activity calls are given as the source filed them. Unless noted, calls come from the whole dose curve.

Chain of Bile acid receptor (Homo sapiens) (Q96RI1 whole entry, looked up): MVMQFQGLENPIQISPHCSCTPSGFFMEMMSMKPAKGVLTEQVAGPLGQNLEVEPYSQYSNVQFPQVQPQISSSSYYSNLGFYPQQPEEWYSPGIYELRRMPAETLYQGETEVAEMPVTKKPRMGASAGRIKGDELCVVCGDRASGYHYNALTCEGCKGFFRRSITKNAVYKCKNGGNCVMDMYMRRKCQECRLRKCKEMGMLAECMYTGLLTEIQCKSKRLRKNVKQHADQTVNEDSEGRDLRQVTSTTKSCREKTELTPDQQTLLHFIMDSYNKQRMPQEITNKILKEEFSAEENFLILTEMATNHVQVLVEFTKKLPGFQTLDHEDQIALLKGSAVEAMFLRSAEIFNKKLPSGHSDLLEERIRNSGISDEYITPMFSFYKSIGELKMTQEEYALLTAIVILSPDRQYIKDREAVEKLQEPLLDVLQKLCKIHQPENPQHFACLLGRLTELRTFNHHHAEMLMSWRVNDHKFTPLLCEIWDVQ
Chain of Cytochrome P450 3A4 (Homo sapiens) (P08684 whole entry, looked up): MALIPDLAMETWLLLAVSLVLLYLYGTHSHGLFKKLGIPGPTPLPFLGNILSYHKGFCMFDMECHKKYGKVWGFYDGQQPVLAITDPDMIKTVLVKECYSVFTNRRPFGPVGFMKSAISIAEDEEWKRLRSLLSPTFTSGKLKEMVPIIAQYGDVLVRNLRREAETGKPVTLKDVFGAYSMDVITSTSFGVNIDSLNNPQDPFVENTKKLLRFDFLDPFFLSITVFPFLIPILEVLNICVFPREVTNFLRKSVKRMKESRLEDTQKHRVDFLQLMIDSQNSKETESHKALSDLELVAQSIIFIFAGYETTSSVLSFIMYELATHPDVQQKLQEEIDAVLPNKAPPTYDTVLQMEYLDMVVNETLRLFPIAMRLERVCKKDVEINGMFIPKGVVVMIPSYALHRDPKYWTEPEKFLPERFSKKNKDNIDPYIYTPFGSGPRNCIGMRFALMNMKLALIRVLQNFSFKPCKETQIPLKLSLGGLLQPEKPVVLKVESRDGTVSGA

The target of one test is Cytochrome P450 3A4 (Homo sapiens) (UniProt P08684). Briefly: qHTS Assay for Activators of Cytochrome P450 3A4 (AID 885; active = well fitted activation curve with a large enough effect; note: nearly all actives have a fitted effect of over 65% in size). Particulars: recombinant CYP3A4, Luciferin-PPXE luminescence, 60 min; series mostly up to 57.1 µM. An outline of the steps:
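Human CYP3A4 (20 nM) with Luciferin-PPXE at 25 uM (its KM) in 200 mM KPO4; 10 min compound preincubation, then NADPH regeneration and 60 min reaction at RT. Luciferin read by luminescence; normalized to 57 uM ketoconazole full inhibition.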
For the molecule `CCCCC(CC)COC(=O)CCCCC(=O)OCC(CC)CCCC` (stereo unspecified), the Potency entry was “inactive”.
The same measure, in the same setting: with `Cc1cc(C)c(N)cc1C` the entry was “inactive”.
Same read-out and setting: with `CC/C(=C(\c1ccccc1)c1ccc(OCCN(C)C)cc1)c1ccc(O)cc1` the entry was “inactive”.
Still for that read-out and setting: with `Cc1ccc([N+](=O)[O-])cc1N` the entry was “inactive”; with `CC(=O)OCc1ccc2c(c1)OCO2`, “inactive”.
Consider `Nc1ccc(-c2ccc(N)c(O)c2)cc1O`, for which the Potency result was “inactive”.
The same measure, in the same setting: in the case of `Cc1cc([N+](=O)[O-])ccc1N` it was “inactive”; in that of `Cc1ccc2ccc3cccc4ccc1c2c34`, “inactive”; in that of `CN(C)c1ccc(Cc2ccc(N(C)C)cc2)cc1`, “inactive”.
On to `CCCCC(CC)COP(=O)(OCC(CC)CCCC)OCC(CC)CCCC` (stereo unspecified), for which the Potency result is “inactive”.

In a further test the target is Bile acid receptor (Homo sapiens) (UniProt Q96RI1). Briefly: qHTS assay for small molecule agonists of farnesoid X receptor signaling (AID 588527).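 Note: 0% = vehicle basal and 100% = reference agonist.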 To be noted: HEK293T FXR-UAS-bla, beta-lactamase ratio, 16 h; activation: hits give high values. An outline of the steps:
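FXR-UAS-bla HEK293T cells (10% dialyzed FBS) preincubated 5-7 h at 37 C, then compounds at up to 92 uM for 16 h at 37 C. CCF4 beta-lactamase read-out after 2 h RT. Normalized to chenodeoxycholic acid (100 uM) and DMSO; Hill fit gave EC50 and efficacy.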
As to `CC(C)=CCl`, the activation is -3.14% (inactive).
With `c1ccc2c(c1)ccc1c3ccccc3ccc21`, the activation is -1.28% (inactive).
The same measure, in the same setting: in the case of `N#Cc1ccccc1` it was -3.25% (inactive); in that of `CN(c1c(Br)cc(Br)cc1Br)c1c([N+](=O)[O-])cc([N+](=O)[O-])cc1C(F)(F)F`, 1.9% (inactive); in that of `[Cu+2].[O-]c1cccc2cccnc12.[O-]c1cccc2cccnc12`, -9.69% (inactive).
The same measure, in the same setting: in the case of `COc1ccccc1[N+](=O)[O-]` it was -1.25% (inactive) and -5.38% (inactive); in that of `CC(C)C(=O)OCC(C)(C)C(O)C(C)C` (stereo unspecified), -0.406% (inactive).
On the same count and under the same terms, with `CCCCNC(=O)OCC#CI` the figure was 1.93% (inactive); with `CC(C)(C)C(=O)C1C(=O)c2ccccc2C1=O`, 1.07% (inactive); with `CCCCC(CC)COC(=O)CCCCC(=O)OCC(CC)CCCC` (stereo unspecified), -0.368% (inactive) and -0.458% (inactive).
For `CCOC(=O)C(C)Oc1ccc(Oc2nc3ccc(Cl)cc3o2)cc1` (stereo unspecified), the activation is -3.02% (inactive).
Regarding `Cc1cc(C)c(N)cc1C`, the activation was -1.7% (inactive).
Same read-out and setting: with `CCOC(=O)[C@H](C)Oc1ccc(Oc2nc3ccc(Cl)cc3o2)cc1` the figure was -2.5% (inactive).
Same read-out and setting: in the case of `CCOP(=O)(OCC)Oc1ccc([N+](=O)[O-])cc1` it was 2.69% (inactive); in that of `NC(N)=S`, -0.31% (inactive).
Same read-out and setting: in the case of `Nc1cnn([C@@H]2O[C@H](CO)[C@@H](O)[C@H]2O)c(=O)n1` it was -2.94% (inactive).
Take `CCCCCCCN`: the activation is -2.09% (inactive).
Take `Cc1nn(C)c(Oc2ccccc2)c1/C=N/OCc1ccc(C(=O)OC(C)(C)C)cc1`: the activation was 6.71% (inactive).
The same measure, in the same setting: in the case of `Nc1cc(Cl)nc(C(=O)O)c1Cl` it was -2.93% (inactive).
The same measure, in the same setting: with `Nc1ccccc1O` the figure was -1.93% (inactive).
On the same count and under the same terms, in the case of `C1COC1` it was -2.57% (inactive).
With `c1ccccc1`, the activation is -0.124% (inactive) [middle of 4 runs].
Still for that read-out and setting: in the case of `CC/C(=C(\c1ccccc1)c1ccc(OCCN(C)C)cc1)c1ccc(O)cc1` it was 1.2% (inactive).
Still for that read-out and setting: with `CCc1nn(C)c(C(=O)NCc2ccc(C(C)(C)C)cc2)c1Cl` the figure was 2.45% (inactive).
Still for that read-out and setting: in the case of `Cc1ccc([N+](=O)[O-])cc1N` it was -0.807% (inactive) and -1.04% (inactive); in that of `ClC(Cl)Cl`, 0.676% (inactive); in that of `Cc1ccc(-c2c(Cl)nc(C#N)n2S(=O)(=O)N(C)C)cc1`, 4.98% (inactive).
Regarding `c1ccc2cc3c(ccc4ccccc43)cc2c1`, the activation is 2.13% (inactive).
Same read-out and setting: with `CC(=O)OCc1ccc2c(c1)OCO2` the figure was -1.12% (inactive).
Same read-out and setting: with `Nc1ccc(-c2ccc(N)c(O)c2)cc1O` the figure was -0.21% (inactive); with `Cc1cc([N+](=O)[O-])ccc1N`, -0.935% (inactive); with `Nc1cccc(C(F)(F)F)c1`, -1.94% (inactive) and -0.257% (inactive).
Still for that read-out and setting: with `Cc1ccc2ccc3cccc4ccc1c2c34` the figure was -4.07% (inactive).
As to `CN(C)CCCCCCN(C)C`, the activation is -2.62% (inactive).
Still for that read-out and setting: with `CCC(=O)/C=C/C1C(C)=CCCC1(C)C` (stereo unspecified) the figure was -0.845% (inactive).
In the case of `Oc1ccc2ccccc2c1N=Nc1ccccc1`, the activation is 3.78% (inactive).
The same measure, in the same setting: in the case of `O=C1OC(=O)c2ccccc21` it was 1.95% (inactive).
The same measure, in the same setting: with `CN(C)c1ccc(Cc2ccc(N(C)C)cc2)cc1` the figure was -1.47% (inactive).
Still for that read-out and setting: in the case of `CCCCC(CC)COP(=O)(OCC(CC)CCCC)OCC(CC)CCCC` (stereo unspecified) it was -0.972% (inactive); in that of `c1ccc(-c2ccc(-c3ccccc3)cc2)cc1`, 2.41% (inactive).

A further test deals with Peroxisome proliferator-activated receptor delta (Homo sapiens) (UniProt Q03181). Briefly: qHTS assay for small molecule agonists of peroxisome proliferator-activated receptor delta signaling (AID 588534).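 Note: 0% = DMSO basal wells and 100% = positive control agonist at 10 µM.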 To be noted: HEK293T PPARdelta-UAS-bla, beta-lactamase ratio, 18 h; series mostly up to 76.7 µM. An outline of the steps: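 Reporter cells were plated and held 5 hrs at 37 C before compounds were added. After 18 hrs at 37 C, CCF4 dye was loaded for 2 hrs at RT and fluorescence measured.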
Chain of Peroxisome proliferator-activated receptor delta (Homo sapiens) (Q03181 whole entry, looked up): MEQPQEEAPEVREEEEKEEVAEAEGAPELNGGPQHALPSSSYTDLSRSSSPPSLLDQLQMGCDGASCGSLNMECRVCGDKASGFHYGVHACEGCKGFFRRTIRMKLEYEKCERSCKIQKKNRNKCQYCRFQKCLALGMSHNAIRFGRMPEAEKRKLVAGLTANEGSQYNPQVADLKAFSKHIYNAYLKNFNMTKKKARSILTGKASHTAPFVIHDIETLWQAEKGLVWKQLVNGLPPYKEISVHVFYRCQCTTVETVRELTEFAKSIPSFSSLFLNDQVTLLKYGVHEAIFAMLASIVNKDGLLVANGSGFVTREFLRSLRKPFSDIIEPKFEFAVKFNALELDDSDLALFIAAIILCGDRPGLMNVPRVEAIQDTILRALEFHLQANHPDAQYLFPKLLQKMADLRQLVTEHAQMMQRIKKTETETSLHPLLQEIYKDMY
With `CC(C)=CCl`, the outcome was inactive.
Still for that read-out and setting: in the case of `c1ccc2c(c1)ccc1c3ccccc3ccc21` it was “inactive”; in that of `N#Cc1ccccc1`, “inactive”; in that of `CC(C)C(=O)OCC(C)(C)C(O)C(C)C` (stereo unspecified), “inactive”.
Same read-out and setting: in the case of `CCCCNC(=O)OCC#CI` it was “inactive”.
On the same count and under the same terms, in the case of `CCCCC(CC)COC(=O)CCCCC(=O)OCC(CC)CCCC` (stereo unspecified) it was “inactive”; in that of `Cc1cc(C)c(N)cc1C`, “inactive”.
Consider `CCOP(=O)(OCC)Oc1ccc([N+](=O)[O-])cc1`, for which the result was inactive.
As for `Nc1cnn([C@@H]2O[C@H](CO)[C@@H](O)[C@H]2O)c(=O)n1`, the outcome was inactive.
On the same count and under the same terms, with `CCCCCCCN` the entry was “inactive”.
Regarding `Nc1cc(Cl)nc(C(=O)O)c1Cl`, the outcome was inactive.
Same read-out and setting: with `Nc1ccccc1O` the entry was “inactive”; with `C1COC1`, “inactive”; with `c1ccccc1`, “inactive”.
On the same count and under the same terms, with `Cc1ccc([N+](=O)[O-])cc1N` the entry was “inactive”.
As for `ClC(Cl)Cl`, the result was inactive.
The same measure, in the same setting: in the case of `Nc1ccc(-c2ccc(N)c(O)c2)cc1O` it was “inactive”.
Still for that read-out and setting: with `Cc1cc([N+](=O)[O-])ccc1N` the entry was “inactive”.
Still for that read-out and setting: in the case of `Nc1cccc(C(F)(F)F)c1` it was “inactive”; in that of `Cc1ccc2ccc3cccc4ccc1c2c34`, “inactive”.
With `CN(C)CCCCCCN(C)C`, the outcome was inactive.
The same measure, in the same setting: with `CCC(=O)/C=C/C1C(C)=CCCC1(C)C` (stereo unspecified) the entry was “inactive”; with `O=C1OC(=O)c2ccccc21`, “inactive”; with `CN(C)c1ccc(Cc2ccc(N(C)C)cc2)cc1`, “inactive”.
Same read-out and setting: with `CCCCC(CC)COP(=O)(OCC(CC)CCCC)OCC(CC)CCCC` (stereo unspecified) the entry was “inactive”; with `c1ccc(-c2ccc(-c3ccccc3)cc2)cc1`, “inactive”.
